About 83,000 compounds went through this panel and 20% of them were active in at least one assay; those are over-represented in the sample as a whole.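 96-well plates, one dose, 48 hours. Percent growth reported; active if below 10.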 Activity calls are given as the source filed them.
What follows are molecules tested on CAKI-1 renal (assay: NCI-60 one-dose screen, 48 h (100 = growth as untreated, 0 = no growth, -100 = all killed)). Settings: 10 µM unless noted.

Compound	growth
COc1ccc(NC(=O)Nc2ccc(OCc3ccc(F)cc3)cc2)cc1	66.6% (inactive)
COc1ccc(/C=C/c2nc3ccccc3n3c(-c4ccc(Cl)cc4)nnc23)cc1	72.2% (inactive)
CC1(C)CC[C@]2(C(=O)O)CC[C@]3(C)C(=CCC4[C@@]5(C)C[C@@H](O)[C@@H]6OC(c7ccccc7Br)OC[C@@]6(C)C5CC[C@]43C)C2C1 (stereo partly specified)	14.6% (inactive)
CC(=O)OCC1OC(OC2C(COC(C)=O)OC(n3cc(COc4ccc5ccc(=O)oc5c4)nn3)C(OC(C)=O)C2OC(C)=O)C(OC(C)=O)C(OC(C)=O)C1OC(C)=O (stereo unspecified)	88.1% (inactive)
COc1ccc(Cc2nn(CC(=O)N/N=C/c3ccc(F)cc3)c(=O)c3c(C)noc23)cc1	10.2% (inactive)
O=C(c1ccccc1)C(c1c[nH]c2ccccc12)c1c[nH]c2ccccc12	31.6% (inactive)
N=C1N=C(SCc2nc3ccccc3[nH]2)NC(=O)/C1=C/c1ccc(Cl)cc1	85.9% (inactive)
Cn1cc(-c2cc3nc(-c4c[nH]c5ccc(Cl)cc45)cc(N)n3n2)c2ccccc21	-94.6% (active)
CC1(C)CC[C@]2(C(=O)O)CC[C@]3(C)C(=CCC4[C@@]5(C)C[C@@H](O)[C@@H]6OC(c7ccco7)OC[C@@]6(C)C5CC[C@]43C)C2C1 (stereo partly specified)	33.1% (inactive)
COc1ccc(C2CC(c3ccc(S(=O)(=O)NCCNc4nc(Nc5ccc(F)cc5)nc(N(C)C)n4)cc3)=Nc3c(N)nc(N)nc3N2)cc1 (stereo unspecified)	88.1% (inactive)
O=C(Nc1ccccc1)N1CCN(c2cc(-c3cn(-c4ccccc4)nc3-c3cccc(O)c3)ccn2)CC1	70.3% (inactive)
CNS(=O)(=O)c1ccc(Nc2ccc(C(F)(F)F)cc2)c(-c2cn(C)cn2)c1	60.8% (inactive)
CCS(=O)(=O)N1CCCC(C(=O)Nc2nc3ccc(NC(=O)c4ccc(F)c(OC)c4F)cc3s2)C1 (stereo unspecified)	57.6% (inactive)
COc1ccc(CCC2c3c(cc4c(c3OC)OCO4)CCN2C)cc1 (stereo unspecified)	0.732% (active)
Nc1nc(-c2ccccc2)c(N=Nc2ccc([N+](=O)[O-])cc2Cl)s1	81.2% (inactive)
CN(C)c1nc(NCCNS(=O)(=O)c2ccc(C3=Nc4c(N)nc(N)nc4NC(c4ccccc4)C3)cc2)nc(Nc2ccc(F)cc2)n1 (stereo unspecified)	61.2% (inactive)
N/C(=N\c1nc2ccccc2s1)NC(=O)Nc1ccc(Cl)cc1Cl	-87.7% (active)
CCCCn1c(O)c(N=Nc2nc(-c3cc4ccccc4oc3=O)cs2)c2cc(Br)ccc21	102% (inactive)
Cc1cccc(-c2nc(Nc3cccc(S(N)(=O)=O)c3)c3ccccc3n2)c1	46.9% (inactive)
Cn1cc(-c2cc(N)n3nc(-c4cn(C)c5ccccc45)cc3n2)c2cc(Br)ccc21	-75.3% (active)
COc1cc2c(c(OC)c1OC)C(=O)CC(c1cccc(NC(=O)c3cc(NC(=O)[C@H](C)N)ccc3Cl)c1)O2 (stereo partly specified)	51.5% (inactive)
C#CCOc1cc(N(CC)CC)ccc1C(C(=O)NC(C)(C)C)N(C(=O)C1CCc2cc(F)ccc2O1)c1cc(C)cc(C)c1 (stereo unspecified)	27.9% (inactive)
Cc1ccc(C2=NN(c3nc(-c4cc5ccccc5oc4=O)cs3)C(c3ccc(C)cc3)C2)cc1 (stereo unspecified)	88.2% (inactive)
Cn1cc(-c2nc(N)nnc2-c2c[nH]c3ccc(F)cc23)c2cc(Br)cnc21	-10.9% (active)

Each molecule was assayed on A498 renal in the same assay as above. Settings: 10 µM unless noted.

Compound	growth
Brc1ccc(-c2n(Cc3ccc4ccccc4c3)c(-c3ccccc3)c(-c3ccccc3)[n+]2Cc2ccc3ccccc3c2)cc1	-94% (active)
O=C1CCCc2cc(OCC(=O)N3CCCCC3)ccc2N1	114% (inactive)
COc1cc2c3c(n(CCCN4CCC[C@@H]4CO)c(=O)c2cc1OC)-c1cc2c(cc1C3=O)OCO2	93.8% (inactive)
CC(=O)c1c(N)c(C#N)cn1-c1ccc(Cl)cc1Cl	112% (inactive)
Cc1ccc(C2CC(c3ccc(S(=O)(=O)NCCNc4nc(Nc5ccc(F)cc5)nc(N(C)C)n4)cc3)=Nc3c(N)nc(N)nc3N2)cc1 (stereo unspecified)	89.2% (inactive)
Cc1ccc(C(=O)C(c2c[nH]c3ccccc23)c2c[nH]c3ccccc23)cc1	108% (inactive)
COc1cc(-c2nc3ccc(C)cc3[nH]2)ccc1OCc1nnc(-c2ccc(Br)cc2)o1	89.3% (inactive)
Nc1nnc(-c2c[nH]c3ccc(Br)cc23)c(-c2c[nH]c3ncc(Br)cc23)n1	17.6% (inactive)
Cc1ccc(-c2nc(C#N)c(S(=O)(=O)N3CCN(S(=O)(=O)c4ccc(Cl)cc4)CC3)o2)cc1	107% (inactive)
CCOC(=O)C1=C(N)N(c2ccccc2)C2=C(C(=O)CC(C)(C)C2)C1c1ccccc1Cl (stereo unspecified)	99.4% (inactive)
Cc1ccc(C(=O)NN2C(=O)/C(=C/C=C/c3ccc([N+](=O)[O-])o3)SC2=S)cc1	-73.3% (active)
CCCS(=O)(=O)N1CCCC(C(=O)Nc2nc3ccc(NC(=O)c4ccc(F)c(OC)c4F)cc3s2)C1 (stereo unspecified)	84.3% (inactive)
O=C1CC(Sc2n[nH]c(-c3ccncc3)n2)C(=O)N1c1ccc(Br)cc1 (stereo unspecified)	111% (inactive)
COc1ccc(NC(=O)Nc2ccc(OCc3ccc(F)cc3)cc2)cc1	80.3% (inactive)
COc1ccc(/C=C/c2nc3ccccc3n3c(-c4ccc(Cl)cc4)nnc23)cc1	85.3% (inactive)
CC1(C)CC[C@]2(C(=O)O)CC[C@]3(C)C(=CCC4[C@@]5(C)C[C@@H](O)[C@@H]6OC(c7ccccc7Br)OC[C@@]6(C)C5CC[C@]43C)C2C1 (stereo partly specified)	23.7% (inactive)
CC(=O)OCC1OC(OC2C(COC(C)=O)OC(n3cc(COc4ccc5ccc(=O)oc5c4)nn3)C(OC(C)=O)C2OC(C)=O)C(OC(C)=O)C(OC(C)=O)C1OC(C)=O (stereo unspecified)	116% (inactive)
COc1ccc(Cc2nn(CC(=O)N/N=C/c3ccc(F)cc3)c(=O)c3c(C)noc23)cc1	-57.5% (active)
O=C(c1ccccc1)C(c1c[nH]c2ccccc12)c1c[nH]c2ccccc12	98.1% (inactive)

Compound	growth
N=C1N=C(SCc2nc3ccccc3[nH]2)NC(=O)/C1=C/c1ccc(Cl)cc1	122% (inactive)
Cn1cc(-c2cc3nc(-c4c[nH]c5ccc(Cl)cc45)cc(N)n3n2)c2ccccc21	-62.7% (active)
CC1(C)CC[C@]2(C(=O)O)CC[C@]3(C)C(=CCC4[C@@]5(C)C[C@@H](O)[C@@H]6OC(c7ccco7)OC[C@@]6(C)C5CC[C@]43C)C2C1 (stereo partly specified)	62.4% (inactive)
COc1ccc(C2CC(c3ccc(S(=O)(=O)NCCNc4nc(Nc5ccc(F)cc5)nc(N(C)C)n4)cc3)=Nc3c(N)nc(N)nc3N2)cc1 (stereo unspecified)	93.6% (inactive)
O=C(Nc1ccccc1)N1CCN(c2cc(-c3cn(-c4ccccc4)nc3-c3cccc(O)c3)ccn2)CC1	103% (inactive)
CNS(=O)(=O)c1ccc(Nc2ccc(C(F)(F)F)cc2)c(-c2cn(C)cn2)c1	50.7% (inactive)
CCS(=O)(=O)N1CCCC(C(=O)Nc2nc3ccc(NC(=O)c4ccc(F)c(OC)c4F)cc3s2)C1 (stereo unspecified)	87.9% (inactive)
COc1ccc(CCC2c3c(cc4c(c3OC)OCO4)CCN2C)cc1 (stereo unspecified)	13.2% (inactive)
Nc1nc(-c2ccccc2)c(N=Nc2ccc([N+](=O)[O-])cc2Cl)s1	73.6% (inactive)
CN(C)c1nc(NCCNS(=O)(=O)c2ccc(C3=Nc4c(N)nc(N)nc4NC(c4ccccc4)C3)cc2)nc(Nc2ccc(F)cc2)n1 (stereo unspecified)	57.3% (inactive)
N/C(=N\c1nc2ccccc2s1)NC(=O)Nc1ccc(Cl)cc1Cl	-84.6% (active)
CCCCn1c(O)c(N=Nc2nc(-c3cc4ccccc4oc3=O)cs2)c2cc(Br)ccc21	103% (inactive)
Cc1cccc(-c2nc(Nc3cccc(S(N)(=O)=O)c3)c3ccccc3n2)c1	47.7% (inactive)
Cn1cc(-c2cc(N)n3nc(-c4cn(C)c5ccccc45)cc3n2)c2cc(Br)ccc21	-26.3% (active)
COc1cc2c(c(OC)c1OC)C(=O)CC(c1cccc(NC(=O)c3cc(NC(=O)[C@H](C)N)ccc3Cl)c1)O2 (stereo partly specified)	80.7% (inactive)
C#CCOc1cc(N(CC)CC)ccc1C(C(=O)NC(C)(C)C)N(C(=O)C1CCc2cc(F)ccc2O1)c1cc(C)cc(C)c1 (stereo unspecified)	45.8% (inactive)
Cc1ccc(C2=NN(c3nc(-c4cc5ccccc5oc4=O)cs3)C(c3ccc(C)cc3)C2)cc1 (stereo unspecified)	127% (inactive)
Cn1cc(-c2nc(N)nnc2-c2c[nH]c3ccc(F)cc23)c2cc(Br)cnc21	-31.2% (active)

From PubChem BioAssay (NCI)
